Screen size: about 310,000 compounds; about 14,000 (4.5%) showed an effect of 50% or more. Effects have a minus sign here. Many of the other results were omitted from the sample, so strong results are more common in it than they were.
What follows are compounds tested against human ether-à-go-go-related gene (hERG) potassium channel (human, UniProt Q12809) (assay: primary screen, population patch clamp on CHO cells stably expressing hERG; higher = less effect of the substance).
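Also: peak tail current of the secondary pulse compared with the same well before compound.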

Sequence of human ether-à-go-go-related gene (hERG) potassium channel (Q12809 whole entry, looked up): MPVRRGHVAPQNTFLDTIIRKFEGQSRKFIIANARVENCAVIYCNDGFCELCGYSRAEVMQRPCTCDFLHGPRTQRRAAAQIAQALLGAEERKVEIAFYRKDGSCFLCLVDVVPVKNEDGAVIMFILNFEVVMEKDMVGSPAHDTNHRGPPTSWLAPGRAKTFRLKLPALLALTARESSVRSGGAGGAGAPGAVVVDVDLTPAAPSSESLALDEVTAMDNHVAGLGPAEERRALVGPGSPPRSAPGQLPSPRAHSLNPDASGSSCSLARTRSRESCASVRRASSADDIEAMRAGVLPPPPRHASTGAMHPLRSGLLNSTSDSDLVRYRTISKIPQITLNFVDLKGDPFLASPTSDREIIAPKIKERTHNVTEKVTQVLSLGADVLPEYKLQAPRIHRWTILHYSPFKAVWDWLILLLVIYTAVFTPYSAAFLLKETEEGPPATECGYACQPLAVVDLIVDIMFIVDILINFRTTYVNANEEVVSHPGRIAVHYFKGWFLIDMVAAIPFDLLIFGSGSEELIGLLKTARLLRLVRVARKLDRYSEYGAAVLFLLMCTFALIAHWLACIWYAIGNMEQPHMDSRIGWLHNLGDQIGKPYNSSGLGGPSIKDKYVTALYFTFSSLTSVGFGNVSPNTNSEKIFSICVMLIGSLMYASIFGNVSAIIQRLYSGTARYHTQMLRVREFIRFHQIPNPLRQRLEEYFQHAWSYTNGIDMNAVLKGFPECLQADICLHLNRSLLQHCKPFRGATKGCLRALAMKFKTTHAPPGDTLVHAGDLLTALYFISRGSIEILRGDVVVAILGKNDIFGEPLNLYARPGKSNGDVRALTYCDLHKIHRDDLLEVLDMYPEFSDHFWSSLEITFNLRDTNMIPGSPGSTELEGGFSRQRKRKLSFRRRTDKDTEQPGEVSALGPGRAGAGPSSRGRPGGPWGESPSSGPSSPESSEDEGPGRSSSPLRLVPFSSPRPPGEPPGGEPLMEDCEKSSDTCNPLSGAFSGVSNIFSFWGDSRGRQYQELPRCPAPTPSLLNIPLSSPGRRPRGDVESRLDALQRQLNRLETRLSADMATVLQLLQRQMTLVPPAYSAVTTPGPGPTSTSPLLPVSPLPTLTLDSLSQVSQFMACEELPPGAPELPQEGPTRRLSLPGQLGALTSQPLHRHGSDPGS

In order of rising “hERG current change (%, negative = inhibition) at 10uM” value:
1. Cn1cnnc1Sc1ccc(C(=O)NCCC(c2ccccc2)c2ccccc2)cc1[N+](=O)[O-]  -74.3%
2. Cc1ccc(CN2CCN(Cc3cccc4nccnc34)CC2CCO)cc1 (centres unmarked)  -66.6%
3. COc1ccc(C(CNC(=O)c2cccc(NS(=O)(=O)c3ccc(C)c(F)c3)c2)N2CCCC2)cc1 (centres unmarked)  -64%
4. CCC(C)(C(=O)NC1CCCCC1)N(CC1CCCO1)C(=O)c1ccccn1 (centres unmarked)  -63.3%
5. CN(c1ccccc1C(=O)Nc1cccc([N+](=O)[O-])c1)S(=O)(=O)c1ccccc1  -63.2%
6. COc1ccc(C(CNC(=O)c2cccc(NS(=O)(=O)c3ccc(C)c(F)c3)c2)N(C)C)cc1 (centres unmarked)  -62.6%
7. COc1ccc(C(CNC(=O)c2cccc(NS(=O)(=O)c3ccc(Br)cc3)c2)N(C)C)cc1 (centres unmarked)  -61.5%
8. Cc1ccc(CN2CCN(Cc3ccc4ncccc4c3)CC2CCO)cc1 (centres unmarked)  -58.9%
9. Cc1ccc(CN(C)CC(=O)Nc2cccc([N+](=O)[O-])c2)o1  -58.4%
10. OCCC1CN(Cc2cccc3nccnc23)CCN1Cc1ccc(F)c(F)c1 (centres unmarked)  -56.4%
11. COC(=O)C1=C(c2ccc(F)cc2OCc2ccccc2)C[C@@H]2CC[C@H]1N2C  -52%
12. CN(CC(=O)Nc1cccc([N+](=O)[O-])c1)S(=O)(=O)c1ccccc1  -51.9%
13. COc1ccc2cc(C(c3nnnn3C3CCCC3)N3CCOCC3)c3nnnn3c2c1 (centres unmarked)  -51.7%
14. COc1ccccc1C(CNC(=O)c1cccc(NS(=O)(=O)c2ccc(Br)cc2)c1)N(C)C (centres unmarked)  -51.7%
15. COC(=O)C1=C(c2ccc(F)cc2OCc2ccccc2)C[C@@H]2CC[C@H]1N2C(=O)NCC1CC1  -51.5%
16. CN1CCN(S(=O)(=O)c2cccc(C(=O)N(Cc3nnc(-c4ccc(Cl)cc4)o3)C3CC3)c2)CC1  -49.3%
17. COc1ccc(C(CNC(=O)c2cccc(NS(=O)(=O)c3ccccc3)c2)N(C)C)cc1 (centres unmarked)  -46.4%
18. Cc1ccc(S(=O)(=O)Nc2cccc(C(=O)NCC(c3ccccc3)N(C)C)c2)cc1F (centres unmarked)  -45.8%
19. COc1ccccc1C(CNC(=O)c1cccc(NS(=O)(=O)c2ccc(C)c(F)c2)c1)N(C)C (centres unmarked)  -42.5%
20. COc1ccc(S(=O)(=O)NCC2CCCN(Cc3ccc(OC)cc3F)C2)cc1 (centres unmarked)  -42%
21. COc1ccc(Cl)cc1NC(=O)CSc1nnc(CNC(=O)c2cccs2)o1  -39.8%
22. CN(CC(=O)Nc1cccc(F)c1)CC(=O)Nc1cccc([N+](=O)[O-])c1  -39.7%
23. Cc1ccc(S(=O)(=O)Nc2cccc(C(=O)NCC(c3ccco3)N3CCCC3)c2)cc1F (centres unmarked)  -38.5%
24. COC(=O)C1=C(c2ccc(F)cc2OCc2ccccc2)C[C@@H]2CC[C@H]1N2C(=O)NC(C)C  -35.3%
25. Cc1ccccc1S(=O)(=O)Cc1ccc(C(=O)NC2CCCCCC2)o1  -31.9%
26. COc1ccc(C(Nc2cccc([N+](=O)[O-])c2)P(=O)(OC(C)C)OC(C)C)cc1 (centres unmarked)  -31.5%
27. OCCC1CN(Cc2cccc3nccnc23)CCN1Cc1ccc(F)cc1 (centres unmarked)  -30.8%
28. CC(=O)Oc1ccc(/C=N/NC(=O)C2CCCN2S(=O)(=O)c2ccc(Cl)cc2)cc1 (centres unmarked)  -28.1%
29. COc1ccc(C(CNC(=O)c2ccc(NS(=O)(=O)c3ccc(F)c(C)c3)cc2)N(C)C)cc1 (centres unmarked)  -25.8%
30. Cc1c(-c2ccccc2)nc2ccccc2c1C(=O)Oc1ccc([N+](=O)[O-])cc1  -21.6%
31. Cc1cccc(NC(=S)N(CCCN2CCOCC2)C(C)c2cc3ccccc3o2)c1C (centres unmarked)  -20.9%
32. CN(c1ccccc1C(=O)Nc1cccc([N+](=O)[O-])c1)S(C)(=O)=O  -20%
33. OCCC1CN(Cc2ccc3ncccc3c2)CCN1Cc1ccccc1 (centres unmarked)  -14.8%
34. OCCC1CN(Cc2ccon2)CCN1Cc1ccc(F)c(F)c1 (centres unmarked)  -13.9%
35. CC(C)CN1CCN(Cc2ccc3ncccc3c2)CC1CCO (centres unmarked)  -13.2%
36. CCOc1ccc(S(=O)(=O)Nc2cccc(C(=O)NCC(c3ccccc3)N(C)C)c2)cc1 (centres unmarked)  -12%
37. CC(=O)c1cccc(NC(=O)CN(C)S(=O)(=O)c2ccccc2)c1  -11.5%
38. COC(=O)C1=C(c2ccc(F)cc2OCc2ccccc2)C[C@@H]2CC[C@H]1N2C(=O)NC1CC1  -10.4%
39. COc1ccc(C(CNC(=O)c2cccc(NS(=O)(=O)c3ccc(C)c(F)c3)c2)N2CCOCC2)cc1 (centres unmarked)  -9.43%
40. CN(Cc1ccccc1)S(=O)(=O)c1ccc(OCC(=O)Nc2cccc([N+](=O)[O-])c2)cc1  -9.01%
41. CC(C)=CCN1CCN(Cc2cccc3nccnc23)CC1CCO (centres unmarked)  -8.42%
42. CC(C)CN1CCN(Cc2cccc3nccnc23)CC1CCO (centres unmarked)  -8.4%
43. COc1ccccc1C(CNC(=O)c1cccc(S(=O)(=O)Nc2ccc(C)cc2)c1)N(C)C (centres unmarked)  -8.39%
44. COc1ccccc1NS(=O)(=O)c1cccc(C(=O)N/N=C/c2ccc(N3CCOCC3)cc2)c1  -8.32%
45. COc1ccccc1C(=O)N/C(=C\c1cn(S(=O)(=O)N(C)C)c2ccccc12)C(=O)NCCCN1CCOCC1  -7.58%
46. COc1ccc(C(=O)OCCNC(=O)c2c(Cl)nc3ccccn23)cc1.Cl  -6.58%
47. CC(OC(=O)c1ccc(-c2ccc(O)cc2)cc1)C(=O)NC1CCCCC1C (centres unmarked)  -6.35%
48. O=C(c1ccc(Br)s1)N1CCCC1  -5.86%
49. COC(=O)C1=C(c2ccc(F)cc2OCc2ccccc2)C[C@@H]2CC[C@H]1N2C(=O)NCc1ccc(F)cc1  -5.76%
50. CN(c1ccccc1C(=O)Nc1cccc(Br)c1)S(=O)(=O)c1ccccc1  -5.01%
51. CN1CCN(NC(=O)c2ccc(S(=O)(=O)N3CC4(C)CC3CC(C)(C)C4)cc2)CC1.Cl (centres unmarked)  -2.07%
52. COC(=O)C1=C(c2ccc(F)cc2OCc2ccccc2)C[C@@H]2CC[C@H]1N2C(=O)NCc1ccccc1  -1.03%
53. CCOC(=O)N1CCN(CC(O)COc2ccccc2C(C)CC)CC1.Cl (centres unmarked)  0.934%
54. CCC(C)(C(=O)NC1CCCCC1)N(C)C(=O)c1ccccn1 (centres unmarked)  2.9%
55. COc1cc(CCC(=O)Nc2nccs2)cc(OC)c1OC  3.1%
56. CCn1nc(C)cc1C(=O)N1CCCC(C(=O)c2ccc(OC)cc2C)C1 (centres unmarked)  3.32%
57. CCC(C)(C)NC(=O)c1ccc(Sc2nncn2C)c([N+](=O)[O-])c1  3.37%
58. COc1ccc2cc(C(c3nnnn3C3CCCCC3)N3CCCCCC3)c3nnnn3c2c1 (centres unmarked)  4.6%
59. CCC(C)(C(=O)NC1CCCCC1)N(CC1CCCO1)C(=O)CNC(=O)c1ccccc1 (centres unmarked)  6.13%
60. COc1ccccc1N1CCN(C(=O)CSc2nc(N)cc(=O)[nH]2)CC1  6.2%
61. Nc1cccc(-c2cc3ccccc3oc2=O)c1  6.38%
62. Cc1ccc(S(=O)(=O)NCc2c(-c3ccccc3)c3cc(Cl)ccc3[nH]c2=O)cc1  7.18%
63. CCOc1ccc(NC(=O)c2ccccc2NC(=O)c2cccnc2)cc1  7.52%
64. C#CCOCCOCCOCCNc1nc(N2CCN(C(=O)[C@H](CCC(=O)O)n3cc(C(N)[C@H](C)CC)nn3)CC2)nc(N2CCN(C(=O)[C@H](Cc3ccc(O)cc3)n3cc(C(N)[C@H](C)CC)nn3)CC2)n1.Cl (some centres unmarked)  7.62%
65. COc1c(C)cc(C(=O)C2CCCN(C(=O)c3cc(C)nc(C)n3)C2)cc1C (centres unmarked)  7.89%
66. C/C(=N\Nc1cccc(C(=O)O)c1)c1cc2ccccc2o1  9.54%
67. CCOC(=O)CN1C(=O)C(O)=C(C(C)=O)C1c1ccccc1 (centres unmarked)  11.3%
68. FC(F)(F)c1nnc2c(Sc3ccccc3)nc3ccc(Cl)cc3n12  12.2%
69. Cn1cnnc1Sc1ccc(C(=O)NCCC23CC4CC(CC(C4)C2)C3)cc1[N+](=O)[O-]  12.9%
70. O=C(NCCc1ccccc1)C1CCN(S(=O)(=O)c2cccnc2)CC1  12.9%
71. Cc1ccc(CC(=O)Nc2cccc([N+](=O)[O-])c2)cc1  15.8%
72. COc1ccc2cc(C(c3nnnn3C3CCCC3)N3CCCCCC3)c3nnnn3c2c1 (centres unmarked)  15.9%
73. CC(=O)C(=Nc1ccccc1Cl)NNc1ccc(Cl)cc1  17.3%
74. Cc1ccccc1C(=O)Nc1nnc(-c2cccnc2)o1  18.4%
75. O=C1COc2ccc(S(=O)(=O)Nc3ccc4c(c3)OCO4)cc2N1  19.4%
76. Cc1ccc(-n2c(O)c(C=NCCCn3ccnc3)c(=O)[nH]c2=O)cc1  19.6%
77. COc1ccc(Cl)cc1C(=O)N1CCN=C1SC  21.3%

From paper PMC4336329 (PLoS ONE, 2015)
